For 20 compounds, outcome and AC50 results are on record in PubChem BioAssay (EPA / NIEHS).

Where “and” joins values, the source holds several entries; their conditions need not be identical. Equal values may be shown once. More than one record can exist for a structure, and the calls need not agree. Calls of active or inactive are those of the source. How the source made its calls: active means hit-call score of the fitted dose curve at least 0.9, where 1 is the maximum; inactive means score below 0.9.

Sequence of Transcription factor Sp1 (Homo sapiens) (P08047 whole entry, looked up): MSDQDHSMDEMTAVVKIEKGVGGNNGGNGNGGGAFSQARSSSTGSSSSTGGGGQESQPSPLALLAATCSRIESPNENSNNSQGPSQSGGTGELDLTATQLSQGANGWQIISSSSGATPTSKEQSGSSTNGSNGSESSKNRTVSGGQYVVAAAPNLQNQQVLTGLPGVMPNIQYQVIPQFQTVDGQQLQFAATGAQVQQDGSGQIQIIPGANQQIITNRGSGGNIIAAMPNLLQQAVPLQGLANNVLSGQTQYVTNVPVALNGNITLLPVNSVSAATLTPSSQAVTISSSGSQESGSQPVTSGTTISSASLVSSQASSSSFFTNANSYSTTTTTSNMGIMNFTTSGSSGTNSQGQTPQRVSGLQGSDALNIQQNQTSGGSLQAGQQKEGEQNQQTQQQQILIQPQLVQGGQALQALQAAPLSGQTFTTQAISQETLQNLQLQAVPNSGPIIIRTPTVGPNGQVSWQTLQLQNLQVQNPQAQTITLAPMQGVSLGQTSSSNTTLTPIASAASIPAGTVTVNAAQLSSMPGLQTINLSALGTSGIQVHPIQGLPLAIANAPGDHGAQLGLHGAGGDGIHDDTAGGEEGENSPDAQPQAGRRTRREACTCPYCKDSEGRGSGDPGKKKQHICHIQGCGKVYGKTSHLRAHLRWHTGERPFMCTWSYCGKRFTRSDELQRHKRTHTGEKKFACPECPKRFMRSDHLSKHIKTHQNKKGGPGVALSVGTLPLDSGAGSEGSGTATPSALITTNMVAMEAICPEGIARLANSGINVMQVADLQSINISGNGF

The assay addresses Transcription factor Sp1 (Homo sapiens) (UniProt P08047). Description: ATG_Sp1_CIS: Attagene CIS-FACTORIAL HepG2 Assay for human Specificity Protein 1 (Sp1) (AID 2282961). The conditions noted are these: HepG2 Sp1 cis-reporter transcription, actives raise or lower the signal. In short, it runs like this: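 Measures mRNA induction of an Sp1-linked reporter in HepG2 cells 24 h post-dosing. Multiplexed reporters read by RT-PCR and capillary electrophoresis; DMSO serves as negative control and baseline.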
As for `COc1nc(NC(C)C)nc(NC(C)C)n1`, the outcome was inactive. Turning to `Oc1ccccc1-c1ccccc1`, the concentration at half-maximal activity (AC50) is 50 µM (active) and the compound was classed as inactive. For `COc1nc(C)nc(NC(=O)NS(=O)(=O)c2ccccc2Cl)n1`, the call was inactive. With `CCOC(=O)CC(SP(=S)(OC)OC)C(=O)OCC` (stereo not drawn), the compound was called inactive. As for `CCCCC(CC)COC(=O)c1ccccc1C(=O)OCC(CC)CCCC` (stereo not drawn), the compound was called inactive. On to `COc1nc(C)nc(NC(=O)NS(=O)(=O)c2ccccc2CCC(F)(F)F)n1`, for which the call was inactive. In the case of `COc1ccc(C(c2ccc(OC)cc2)C(Cl)(Cl)Cl)cc1`, the concentration at half-maximal activity (AC50) is 24.4 µM (active) and 38.1 µM (active); the call was inactive.

Turning to `CNC(=S)S`, the compound was classed as inactive. For the compound `COP(=S)(OC)Oc1nc(Cl)c(Cl)cc1Cl`, the result was inactive.

For `COC(=O)N(OC)c1ccccc1COc1ccn(-c2ccc(Cl)cc2)n1`, the compound was called inactive.

For `N#Cc1nn(-c2c(Cl)cc(C(F)(F)F)cc2Cl)c(N)c1S(=O)C(F)(F)F` (stereo not drawn), the outcome was inactive. As for `C=CCC1=C(C)[C@@H](OC(=O)[C@@H]2[C@@H](C=C(C)C)C2(C)C)CC1=O`, the result was inactive.

For `CCCC1COC(Cn2cncn2)(c2ccc(Cl)cc2Cl)O1` (stereo not drawn), the compound was called inactive. Still for that read-out and setting: as for `CO/C=C(/C(=O)OC)c1ccccc1Oc1cc(Oc2ccccc2C#N)ncn1`, the entry is “inactive”; as for `CON(C)C(=O)Nc1ccc(Cl)c(Cl)c1`, “inactive”. The same measure, in the same setting: as for `CCCCNC(=O)n1c(NC(=O)OC)nc2ccccc21`, the entry is “inactive”; as for `CCCCOC(=O)c1ccccc1C(=O)OCCCC`, “inactive”; as for `COC(=O)c1ccccc1C(=O)OC`, “inactive”.

For the compound `CCCCNC(=O)OCC#CI`, the AC50 was 31.9 µM (active) and the compound was classed as inactive. With `CC(C)(C)c1ccc(CSc2cnn(C(C)(C)C)c(=O)c2Cl)cc1`, the AC50 is 0.0129 µM (active).

A word on the AC50: it is the midpoint of the concentration-response curve, whichever way the signal moves.
